Measurements as given in ChEMBL document CHEMBL4513216, “Probing the Open Global Health Chemical Diversity Library for Multistage-Active Starting Points for Next-Generation Antimalarials” (ACS Infect Dis, 2020).
Among all 69,000 compounds or so, about 8,600 (12%) showed an effect of 50% or more. Many of the other results were omitted from the sample, so strong results are more common in it than they were.

tested on: Plasmodium berghei; assay: Screen against P. berghei liver stage (PbLuc), transformed with Luciferase, at 10uM; assay type: functional, HepG2; details: tested at 10 uM

Going from `O=C1[C@H]2CN(c3ncccn3)C[C@H]2CN1CC1CC1` to `O=C1[C@H]2CN(c3ncc(F)cn3)C[C@H]2CN1CC1CC1`, the INHIBITION falls from 64.2% to 42.6%.

First: COCCN1C[C@@H]2CN(c3cnccn3)C[C@@H]2C1=O
Second: O=C1[C@H]2CN(c3cnccn3)C[C@H]2CN1CC1CC1
The INHIBITION of the first is lower: 14% for the first, 51.2% for the second.

Going from `O=C1[C@H]2CN(S(=O)(=O)C3CC3)C[C@H]2CN1CC1CC1` to `CCS(=O)(=O)N1C[C@H]2CN(CC3CC3)C(=O)[C@H]2C1`, the INHIBITION falls from 3.69% to -12.2%.

Going from `CN(C)C1COC2(CCN(Cc3ccc4c(c3)OCO4)CC2)C1` (stereo not drawn) to `COCC1N(C(=O)c2ccc3c(c2)OCCCO3)C2CCC1(O)CC2` (stereo not drawn), the INHIBITION rises from -50.4% to -35.3%.

First: COc1cc(C2CC(=O)Oc3cc(C)[nH]c(=O)c32)ccc1OCC(=O)O (stereo not drawn)
Second: COc1ccccc1OCCCc1cc(C)nc(N)n1
The INHIBITION of the first is higher: 13.1% for the first, -16.7% for the second.

Compared with `CN1CCN(c2nc(O)c3c(-c4ccccn4)ccnc3n2)CC1`, `CNc1cc(C2CN(Cc3cccnc3NC)CCO2)nc(C)n1` (stereo not drawn) is higher in INHIBITION: -33.2% for the first, 1.62% for the second.

Going from `O=C(c1ccccc1C1CCNC1)N1CCC(N2CCC(O)CC2)CC1` (stereo not drawn) to `O=C(c1ccc(Cn2ccccc2=O)o1)N1CCSCC1`, the INHIBITION rises from 11.5% to 20.45%.

Compared with `COCCN(CCOC)C(=O)Nc1cc(C(F)(F)F)c[nH]c1=O`, `COCCS(=O)(=O)Cc1csc(NC(C)=O)n1` is higher in INHIBITION: 12.7% for the first, 21.8% for the second.

Going from `Cc1ncsc1C(=O)NC1CCN(Cc2cccc3c2OCCO3)CC1` to `CNC(=O)C1Cn2ccnc2C2(CCN(Cc3cccnc3)CC2)O1` (stereo not drawn), the INHIBITION rises from 33.8% to 43.2%.

Going from `CC1CS(=O)(=O)CCN1CCCc1ccc(C(F)(F)F)cc1` (stereo not drawn) to `CN(CC(O)C(F)(F)F)C(=O)Nc1cccc(N2CCCC2)c1` (stereo not drawn), the INHIBITION falls from 10.1% to -16.4%.

First: CCCC(=O)n1ccn(S(=O)(=O)c2ccc(C)cc2)c1=O
Second: CCCC(=O)Nc1ccc(CC(=O)N(C)CCc2cn[nH]c2)cc1
The INHIBITION of the first is lower: 5.18% for the first, 17.3% for the second.

Compared with `CC(C)(CO)CNC(=O)c1cc(-c2cc[nH]n2)n2ccccc12`, `COCc1ccccc1NCc1csc(NC(C)=O)n1` is higher in INHIBITION: 41.2% for the first, 89% for the second.

Going from `Cc1cc(N(C)CCOc2ccccc2F)nc(N)n1` to `COc1ccccc1OCCN(C)c1cc(C)nc(N)n1`, the INHIBITION falls from 65.7% to 26.3%.

Compared with `CN(CCOc1ccccc1F)C1CCOC1=O` (stereo not drawn), `COc1ccccc1OCCCN(C)c1cc(C)nc(N)n1` is higher in INHIBITION: 33% for the first, 61.2% for the second.

Compared with `COc1ccc(OCCN(C)c2cc(C)nc(N)n2)cc1`, `CCc1cnc(N)nc1NC(C)c1ccc(C)c(C)c1` (stereo not drawn) is higher in INHIBITION: 45.4% for the first, 88.2% for the second.

Compared with `CC1c2ncc(CNC(=O)C3CC3)n2CCN1Cc1ccsc1` (stereo not drawn), `CCS(=O)(=O)N1CC[C@@H]2[C@H](CC1)N(Cc1cccnc1)CCS2(=O)=O` is higher in INHIBITION: -10.3% for the first, 5.56% for the second.

Compared with `COCCc1noc(CN2CCCC2c2noc(C)n2)n1` (stereo not drawn), `CCc1cnc(N)nc1NC(C)c1cnn(C)c1` (stereo not drawn) is higher in INHIBITION: -5.32% for the first, 17.8% for the second.

Compared with `COc1ccnc(NC(Cc2ccccc2)C(=O)N(C)C)n1` (stereo not drawn), `CC(=O)Nc1nc(CS(=O)(=O)Cc2ccccc2)cs1` is higher in INHIBITION: 8.7% for the first, 55.4% for the second.

First: Cn1cccc1C(=O)NC[C@H]1C[C@@H]2CN(C(=O)c3ccco3)C[C@@H]2O1
Second: O=C(NC[C@H]1C[C@@H]2CN(C(=O)c3ccco3)C[C@@H]2O1)c1ccsc1
The INHIBITION of the first is lower: 7.7% for the first, 18.6% for the second.

First: O=C(NC[C@@H]1C[C@@H]2CN(C(=O)CO)C[C@H]2O1)c1ccsc1
Second: CN(Cc1ccco1)C(=O)C1CSCN1C(=O)c1cccs1 (stereo not drawn)
The INHIBITION of the first is higher: 52.1% for the first, -31.8% for the second.

First: CC(C)OCc1ncn2c1CN(Cc1cccs1)CCC2
Second: Cn1cc(CN2CCC(F)(F)C3(CCN(c4ncc(F)cn4)C3)C2)cn1 (stereo not drawn)
The INHIBITION of the first is higher: 15.9% for the first, 12.5% for the second.

Compared with `CCn1cc2c(n1)C(COC)CN(C(=O)CCOc1ccccc1)C2` (stereo not drawn), `CC(=O)Nc1nc(CS(=O)(=O)CCCc2ccccc2)cs1` is higher in INHIBITION: -37.9% for the first, -25.2% for the second.

Going from `CCc1cnc(N)nc1N[C@@H](C)c1ncccc1C` to `CCOC(C)c1nc(CNc2cccc(Cl)c2OC)cs1` (stereo not drawn), the INHIBITION falls from 3.96% to -3.08%.

First: Cc1nc(CNc2ccccc2CCC(F)(F)F)cs1
Second: CC(=O)Nc1nc(CNc2ccccc2CCC(F)(F)F)cs1
The INHIBITION of the first is lower: -13.6% for the first, 42.6% for the second.

First: COc1c(Cl)cccc1NCc1csc(NC(C)=O)n1
Second: COc1c(Cl)cccc1NCc1csc(C)n1
The INHIBITION of the first is higher: 89.4% for the first, -1.37% for the second.

Going from `COCc1csc(NC(=O)NCc2ccccn2)n1` to `CNc1nc(CNC(=O)Nc2cccc(Cl)c2OC)cs1`, the INHIBITION rises from -3.99% to 3.263%.

With `Cc1nc(CNc2cccc(Cl)c2Cl)cs1` the INHIBITION was 50%.
